A selection: hits, their analogues and other compounds. The true share with any hit is near 0.81%.
TRHR agonist: activates the human TRH receptor; P34981; TRHR cells, calcium flux fluo-8, FDSS agonist mode; activation, % at 2 µM; hit rate 0.18% among 360,000; in the data active = activation above about 30%; note: 0% is about no effect
Target sequence (P34981 whole entry, looked up): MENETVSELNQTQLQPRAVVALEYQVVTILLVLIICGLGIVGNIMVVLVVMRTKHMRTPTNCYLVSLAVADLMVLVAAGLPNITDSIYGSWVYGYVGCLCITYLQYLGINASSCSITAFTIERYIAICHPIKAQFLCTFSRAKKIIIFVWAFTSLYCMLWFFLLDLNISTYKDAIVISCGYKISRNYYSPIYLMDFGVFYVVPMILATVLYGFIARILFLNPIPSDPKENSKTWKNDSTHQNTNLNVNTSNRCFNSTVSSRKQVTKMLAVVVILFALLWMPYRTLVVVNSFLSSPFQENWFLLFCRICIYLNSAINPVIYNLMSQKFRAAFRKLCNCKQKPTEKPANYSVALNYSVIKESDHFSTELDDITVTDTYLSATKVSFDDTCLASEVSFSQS
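TRHR-expressing cells loaded with fluo-8 calcium dye; 23 nL library compound pin-transferred, kinetic FDSS fluorescence (Ex 480/Em 530) recorded about 180 s for agonist-induced calcium release, before a 10 nM TRH EC20 addition for potentiator mode.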
TRPML1 inh: inhibitors of human TRPML1 channel. Q9GZU1. TRPML1-inducible cells, Ca2+ dye fluorescence, FDSS; hits give low values; inhibition of EC80 agonist-evoked calcium signal. activity change, negative = inhibition, % (no concentration beside the values). hit rate 0.02% among 390,000; in the data active = activity change below about -50%; inconclusive = between about -30% and that limit;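 note: stimulus is agonist 54-4 at its EC80 concentration; % is set by controls: 0 for no effect and ±100 for the full control effect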
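Tet-induced TRPML1-DL cells loaded with Ca8 no-wash calcium dye were read kinetically on FDSS. Compound addition was followed by EC80 agonist 54-4 (4 uM final); inhibition was read over 110 s.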
TRHR PAM: allosterically enhances the human TRH receptor; P34981; TRHR cells, fluo-8 calcium fluorescence, EC20 TRH enhancement; enhancement, % at 2 µM; hit rate 0.66% among 360,000; AID 493056; in the data active = enhancement above about 30%; note: 0% is about no effect
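TRHR-expressing cells loaded with fluo-8 calcium dye were read kinetically (ex 480/em 530) during compound addition, then stimulated with an EC20 of TRH (10 nM final). Enhancement of the Gq-mediated intracellular calcium response was scored.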
TRPML1 agonist: activates the human TRPML1 channel. AID 624414. activation, % (no concentration beside the values). Q9GZU1. hit rate 0.12% among 410,000. TRPML1-expressing cells, Ca2+ dye fluorescence, FDSS; in the data active = activation above about 50%; inconclusive = mostly about 30% to 49%; note: 0% is about no effect
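In this qHTS format, compounds were pin-transferred onto Ca8-dye-loaded TRPML1-DL cells induced with Tet overnight, and intracellular Ca2+ fluorescence was recorded kinetically for 110 s after a 10 s baseline. A subsequent 4uM final 54-4 (EC80) addition followed by a second 110 s read served as the antagonist phase.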
* = called active by the depositor; ? = inconclusive; . = no result given.

SMILES | TRHR agonist | TRPML1 inh | TRHR PAM | TRPML1 agonist
COc1ccc(CCNc2ncnc3c2c(-c2ccccc2)cn3-c2cccc(Cl)c2)cc1OC | 1 | -3 | -4 | 74*
C=CCn1c(CCc2ccccc2)nnc1SCC(N)=O | 0 | -8 | 32* | 2
CCn1c(SCC(=O)Nc2sc(C)c(C)c2C#N)nnc1C(C)C | -1 | -2 | 31* | 0
COc1ccc(-c2noc(CN(C)C3CCOCC3)n2)cc1 | 0 | 5 | 32* | 0
O=C(c1ccc2c(Cl)c3c(nc2c1)CCCC3)N1CCN(c2cccc(Cl)c2)CC1 | 0 | -9 | 33* | 0
COc1ccccc1NC(=O)c1nc(SCc2ccccc2F)ncc1Cl | . | . | . | 0
c1ccc(-n2c(Sc3cnccn3)nnc2-c2cccs2)cc1 | -1 | -19 | 31* | 2
O=C(Nc1nncs1)c1cccc(S(=O)(=O)N2CCc3ccccc32)c1 | 0 | 17 | 33* | 3
O=C1[C@H](Cc2ccccc2)NC/C=C\C[C@@H](c2ccc(Cl)cc2)N1Cc1ccccc1 | . | . | . | 0
C=C1C=C(C)n2ncc(C(=O)Nc3cccc(C(=O)Nc4cccc(C(F)(F)F)c4)c3)c2N1 | . | . | . | 0
COc1ccc(N2CC(C(=O)N/N=C/c3cc([N+](=O)[O-])ccc3O)CC2=O)cc1 (stereo not given) | 0 | -11 | 39* | 0
COc1ccc(CN2C(=O)N(c3ccc(OC)cc3)C(=O)C2CC(=O)Nc2ccccc2)cc1 (stereo not given) | 0 | 3 | 5 | 0
Cc1ccc(-n2c(CCc3ccccc3)n[nH]c2=S)cc1C | 0 | 9 | 31* | 0
Cc1ccc(C2C(C#N)=C(N)Oc3n[nH]c(C)c32)cc1 (stereo not given) | 0 | -3 | 2 | -1
Cn1c(N)c(-c2ccccc2)c2ccc([N+](=O)[O-])cc2c1=O | -2 | -3 | 2 | 83*
CN(C)c1ccc(C=O)cc1[N+](=O)[O-] | . | . | . | 0
O=Cc1ccc2[nH]ccc2c1 | . | . | . | 0
COc1cccc(C2Nc3ccccc3NC3=C2C(=O)CC(C)(C)C3)c1OC (stereo not given) | 1 | -1 | 35* | 0
COc1ccc(OC)c(-c2csc(NC(=O)Cc3ccccc3F)n2)c1 | -1 | -27 | 32* | 2
O=C(NCCc1ccc(Cl)cc1)c1cc(-c2ccncc2)nc2ccccc12 | 0 | . | -4 | .
CC(C)OCCCNc1ncnc2c1cnn2-c1ccccc1 | 0 | 1 | 33* | -2
O=C(C[n+]1ccccc1Br)c1ccc(F)cc1 | . | . | . | 1
O=c1c(O)c(-c2cccs2)oc2ccccc12 | 107* | -3 | 4 | 55*
CCN(CC)c1ccc(/C=C(\C#N)C(N)=O)cc1 | 5 | -9 | 3 | 7
Cc1ccc(CC(=O)NO)cc1 | . | . | . | 0
SMILES | TRHR agonist | TRPML1 inh | TRHR PAM | TRPML1 agonist
CCC1CCCCN1C(=O)CCn1ccnc1 (stereo not given) | 0 | 20 | 32* | 3
CCc1ccc(OCC(=O)Nc2ccc3c(c2)c2ccccc2n3CC)cc1 | 0 | 20 | 2 | 0
Cc1ccc(S(=O)(=O)Cc2ccc(C(=O)N3CCC(C(N)=O)CC3)o2)cc1 | 0 | 2 | 36* | 0
CC1=NN(c2ccccc2)C(=O)C1=Cc1ccccc1 | . | 1 | . | 0
CN(/N=C/c1cc([N+](=O)[O-])ccc1O)c1ccccc1 | 0 | -11 | -7 | 0
CCCCCN(CCCCC)c1ccc(/C=C/c2ccnc3ccccc23)cc1 | . | . | . | 13
CN(C)c1ccc(/C=C(\C#N)c2nc3ccccc3c(=O)[nH]2)cc1 | 38* | -5 | -1 | 4
Cc1c2ccccc2nc2c(F)c(N(C)C)c(F)c(F)c12 | 40* | 9 | 4 | 27
CCOC(=O)CN1C(=O)S/C(=C/c2ccc3c(c2)n(C)c(=O)n3C)C1=O | 0 | -1 | -3 | 1
CCOc1ccc(NC(=O)Cn2nc(Cc3ccncc3)c3ccccc3c2=O)cc1 | -2 | -22 | 38* | 2
CC1CCN(c2ccc3c(c2)S(=O)(=O)c2cccc(C(=O)NC4CCCCC4)c2C3=O)CC1 | 39* | 19 | -2 | 25
CCc1nnc(NS(=O)(=O)c2ccc(NC(=S)NC(=O)c3ccc(Br)cc3)cc2)s1 | 0 | -11 | 35* | 1
O=C(c1ccccc1)c1c2c(cc3sc4ccccc4[n+]13)-c1cccc3cccc-2c13 | 79* | 7 | 22 | 54*
COc1ccccc1NC(=S)NCc1ccccc1Cl | 0 | 7 | 37* | -1
C=CCSc1nc(N)c(C#N)c(-c2ccc(C)cc2)c1C#N | 0 | 9 | 38* | 1
O=c1c2[nH]c3ccsc3c2cnn1Cc1ccccc1F | -1 | . | -1 | .
CCCN1CNc2c(c(=O)[nH]c(=S)n2CCc2cc(OC)cc(OC)c2)C1 | . | . | . | -1
Cc1cc(NC(=O)c2ccc(-c3ccccc3F)o2)no1 | 0 | 5 | 37* | 0
CCOC(=O)c1c(C)[nH]c(C(=O)COC(=O)CN2C(=O)C3CCCCC3C2=O)c1C (stereo not given) | 0 | 9 | 31* | -1
COc1cccc(-n2c(SCC(=O)c3ccc(Cl)cc3)nc3c([nH]c4ccccc43)c2=O)c1 | 1 | -16 | 1 | 1
Cc1cccc(NC(=O)COc2ccccc2C(=O)Nc2ccccc2)c1 | . | . | . | 0
COc1ccc(CN(C(=O)c2nsc(Cl)c2Cl)C(C(=O)NC2CCCC2)c2ccc(C)cc2)cc1 (stereo not given) | 0 | 45 | 37* | 2
Cn1c(=O)c2[nH]c(N3CCCCC3)nc2n(C)c1=O | 1 | -4 | 3 | 60*
Cc1cccn2c(=O)c3cc(C(=O)N4CCCCC4)sc3nc12 | 0 | -5 | -10 | -1
C/C(=N\NC(=O)C(O)c1ccccc1)c1ccc(Br)s1 (stereo not given) | 0 | -5 | 38* | 2
SMILES | TRHR agonist | TRPML1 inh | TRHR PAM | TRPML1 agonist
Cc1noc(/C=C/c2ccc(-c3ccccc3Cl)o2)c1[N+](=O)[O-] | 32* | -5 | 10 | 5
O=C(CO)N/N=C/c1ccccc1F | 0 | 15 | -6 | 0
CC(OC(=O)C1CCN(S(=O)(=O)c2ccc(C(C)(C)C)cc2)CC1)C(=O)N(C)C1CCCCC1 (stereo not given) | . | -17 | . | 95*
COc1cccc(CNc2nnnn2C)c1OC | 0 | 17 | -1 | 1
Cc1ccnc(SCC(=O)N2CCc3ccccc3C2)n1 | 0 | 5 | -3 | 0
Cc1ccc(CNC(=O)c2cccc(-n3cnnn3)c2)cc1 | 0 | 28 | 30* | -1
COc1cnc(-c2ccccc2)nc1OC | -1 | -10 | 3 | 0
O=C(NCCO)c1cccc(Nc2nc(-c3ccccc3)c3cc(Cl)ccc3n2)c1 | 0 | 8 | 31* | 1
